Bioassay records as filed in PubChem BioAssay.
Rpn11 block: blocks the human proteasome subunit Rpn11; O00487; human 26S proteasome, Ub4-pepOG fluorescence polarization; 20S core pre-blocked with epoxomicin; inhibition, % at 20 µM; actives 0.59% (n = 360,000); AID 588493;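 active means inhibition at 20 µM, scaled to each plate's controls, above about 33%, limit read from the data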
Calb FLC: affects C. albicans growth with fluconazole; C. albicans CaCi-2 (fluconazole-resistant clinical isolate) + fluconazole, Alamar Blue growth, 48 h; growth inhibition, % (concentration not given with the values); actives 0.57% (n = 300,000); AID 1979;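 active means growth inhibition above about 58% in most replicates, limit read from the data, passing the limit was not always enough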;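 further: all wells also contain fluconazole at 8 µg/ml as a sub-toxic cotreatment; 0% = median of DMSO wells and 100% = median of geldanamycin control wells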
IDE inh: cellular human IDE inhibition; P14735; HEK cells, FAbetaB cleavage, fluorescence polarization; inhibition, % at 5.59 µM; actives 0.41% (n = 320,000); AID 434962;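 active means percent inhibition above the average of all tested compounds plus 3 SD, set per screening campaign, cut at about 16% in these data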;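 further: IDE supplied by intact live HEK cells; FP after avidin binding of uncleaved biotin substrate so inhibition keeps polarization high; 0% = DMSO wells and 100% = 60 µM reference IDE inhibitor Ii1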
Rin1 Abl inh: human Rin1-Abl interaction inhibition | actives 0.4% (n = 360,000) | TR-FRET Rin1/Abl binding, biochemical | P00519+Q13671 | inhibition, % at 7.35 µM; in the data active means inhibition above about 5%, passing the limit was not always enough
TPT1 inhibitor: C. albicans TPT1 enzyme inhibition; actives 0.81% (n = 300,000); inhibition, % at 5 µM; recombinant caTPT1, FP RNA substrate dephosphorylation;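 active means inhibition above the mean of all tested compounds plus 3 SD, set per screening campaign, cut at about 24% in these data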;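 further: plate controls were DMSO alone for no effect and ferristatin control at 100 nM for full effect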
IDE cell activ: activators of human insulin-degrading enzyme in cells; activation, % at 5.96 µM; HEK cells, FAbeta-B cleavage, fluorescence polarization; 0% vehicle, 100% cell-free pure enzyme wells; P14735; actives 0.073% (n = 340,000);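 active means activation above the mean of all tested compounds plus 3 SD, set per screening campaign, cut at about 17% in these data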
Rpn11 inh conf: Rpn11 inhibition confirmation, single concentration; shares compounds with Rpn11 block; AID 602318; inhibition, % at 20 µM; actives 29% (n = 1,900); purified human 26S proteasome, Ub4-pepOG fluorescence polarization; proteasome pretreated with epoxomicin
MMP-2 inh: MMP-2 (human) inhibition counter-screen; shares compounds with Rpn11 block; recombinant MMP-2, FRET peptide cleavage fluorescence; inhibition, % at 20 µM; actives 4% (n = 1,900);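 further: human MMP-2 activated beforehand with APMA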
Thrombin inh: blocks bovine thrombin, flagging nonselective RPN11 hits. shares compounds with Rpn11 block. bovine thrombin cleavage of Ub4-pepOG, fluorescence polarization. inhibition, % at 20 µM. actives 13% (n = 1,900);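 active means mean inhibition at least 40% at 20 µM, or signal 3 deviations below plate average, so some actives read negative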;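 further: plate controls were thrombin with DMSO for no effect and buffer wells lacking thrombin for full effect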
Numbers without * were called inactive; · = no result shown; + = active, no number. Only some compounds are listed: those with a hit (about 2.3% of all), similar ones and a draw of the others. Unless noted, no stated cut-off is given here; in the data, active means inhibition above about 40%; inactive means the rest.

SMILES | Rpn11 block | Calb FLC | IDE inh | Rin1 Abl inh | TPT1 inhibitor | IDE cell activ | Rpn11 inh conf | MMP-2 inh | Thrombin inh
Cc1ccc(C)c(NC(=O)C(OC(=O)c2ccc(NC(=O)CC#N)cc2)c2ccccc2)c1 (stereo not drawn) | 34 | 11 | 1 | -4 | 12 | 3 | · | · | ·
COc1ccc(C(=O)C2CCCN(Cc3cccn3-c3nccs3)C2)cc1F (stereo not drawn) | 3 | 26 | 6 | 3 | 0 | -1 | · | · | ·
COc1cc(C(=O)Nc2ccccc2N2CCOCC2)ccc1OCC(=O)N1CCOCC1 | -6 | · | 9 | 4 | 1 | 4 | · | · | ·
COc1ccc(C(=O)Nc2ccc(C(=O)Nc3cccnc3)cc2)cc1 | 106* | 7 | 1 | 1 | -1 | -6 | 39 | -273 | -2
CN(C)C(=O)CSc1cccc2cccnc12 | 69* | -17 | 10 | -1 | 0 | 3 | 24 | -16 | -2
Cc1cc(SCc2ccc(Cl)c(Cl)c2)nc(=O)[nH]1 | 5 | 2 | -2 | -3 | 2 | 2 | · | · | ·
CCCCCCCCCCCCCCCC[n+]1ccc(C(N)=O)cc1 | 67* | · | -14 | -2 | 1 | 8 | 15 | -10 | -18
COc1ccc2nc(C)cc(SCC(=O)N/N=C/c3c(OC)ccc4ccccc34)c2c1 | 51* | 17 | 3 | 2 | -1 | 6 | 10 | -43 | 6
C[C@H]1CN([C@@H](C)CO)C(=O)c2cc(-c3cccc(C#N)c3)cnc2O[C@H]1CN(C)C(=O)c1ccccn1 | 0 | · | · | -1 | · | · | · | · | ·
CCS(=O)c1ccccc1C(=O)OCC(=O)Nc1cccc(S(=O)(=O)N2CCCCC2)c1 (stereo not drawn) | 7 | · | -4 | 2 | · | 4 | · | · | ·
c1cc(C2CCCCC2)ccc1Oc1nc(N2CCOCC2)nc(N2CCOCC2)n1 | 131* | -8 | -1 | 1 | -3 | 5 | 7 | 19 | -13
CN1C2CCC1/C(=C\c1ccc(F)cc1)C(=O)/C2=C/c1ccc(F)cc1 | 2 | 47 | -1 | 0 | 0 | 3 | · | · | ·
CCN(CC)C(=S)SCc1csc(CC(=O)Nc2ccccc2C)n1 | 13 | 6 | -1 | 0 | 1 | -2 | · | · | ·
CC(=O)N(/N=C1\Sc2ccccc2C1=O)c1ccc(C)cc1C | 10 | -4 | 3 | -5 | -8 | 3 | · | · | ·
CCc1c(C)c(C#N)c2nc3ccccc3n2c1NCCN(C)C | 5 | 43 | -2 | -2 | -1 | 4 | · | · | ·
COc1ccc(-c2[nH]c(-c3ccc(SC)cc3)nc2SCC(=O)Nc2nccs2)cc1 | 71* | 4 | 2 | 0 | -1 | 0 | 87* | 27 | 63*
CCOc1ccc(N2CSC3=C(C#N)C(c4ccco4)CC(=O)N3C2)cc1 (stereo not drawn) | -1 | -6 | 10 | 4 | 10 | 8 | · | · | ·
Cc1csc(NC(=O)CSc2nc3sc(C)c(C)c3c(=O)[nH]2)n1 | 53* | 36 | -3 | 2 | 12 | 3 | 44* | -5 | 29
O=C(N/N=C/c1cn(-c2ccccc2)nc1-c1ccc2c(c1)OCCO2)c1ccncc1 | 82* | 17 | -1 | 4 | 0 | 26* | 15 | -8 | -7
CN(C)c1ccc(C2CNC(c3ccc(Cl)c([N+](=O)[O-])c3)c3[nH]c4ccccc4c32)cc1 (stereo not drawn) | -8 | -2 | 8 | -1 | 4 | -5 | · | · | ·
C=CCn1c(SCC(=O)Nc2ccc(-c3nc4ccc(C)cc4s3)cc2)nnc1-c1ccncc1 | 60* | -3 | -2 | -5 | 0 | 0 | 2 | -5 | 1
CC(C)CCOc1ccc(/C=N/N2C(=O)CSC2=S)cc1 | 39* | 8 | -3 | -2 | 3 | 2 | -11 | 32 | -9
O=C(c1ccco1)N1CCN(c2ncnc3c(-c4ccccc4)nsc23)CC1 | 102* | 89* | 1 | -11 | -2 | -1 | 5 | -6 | -4
Cc1cc(C)c(S(=O)(=O)N2C[C@H]3CON(C)[C@H]3C[C@H]2c2ccc(N3CCCCC3)cc2)c(C)c1 | 77* | · | · | 5 | · | · | 96* | -26 | 87*
